# From the supplement of paper PMC6555819
# Tests used:
# Test in all cases: PBM binding z-score (relative to random genomic background probes); higher = stronger binding; sequences stand for … in GC…GCGATTGACAGCGTAGAATGAAGG
# [1] = test system: FXR:RXRa (NR concentration 270 nM, RXRa partner concentration 90 nM)
# Method in brief: (§1)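 Antibodies against each partner of ligand-free nuclear receptor dimers (one per run) detected binding on custom Agilent 4×180K protein-binding microarrays after 1 h incubation. The double-stranded probes had 34-nt variable regions carrying direct-repeat seeds, single-nucleotide variants, half-site ablations and random human genomic background sequences. Binding z-scores, from regression-normalized fluorescence, use the random background probes as reference.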
# [2] = test system: LXRa:RXRa (NR concentration 270 nM, RXRa partner concentration 90 nM)
# Method in brief: as §1
# [3] = test system: LXRa homodimer (NR concentration 270 nM)
# Method in brief: as §1
# [4] = test system: LXRb:RXRa (NR concentration 270 nM, RXRa partner concentration 90 nM)
# Method in brief: as §1
# [5] = test system: LXRb homodimer (NR concentration 270 nM)
# Method in brief: as §1
# [6] = test system: PPARa:RXRa (NR concentration 270 nM, RXRa partner concentration 90 nM)
# Method in brief: as §1
# [7] = test system: PPARg:RXRa (NR concentration 180 nM, RXRa partner concentration 90 nM)
# Method in brief: as §1
# [8] = test system: PPARg:RXRa 270nM:90nM, anti-RXR (NR concentration 270 nM, RXRa partner concentration 90 nM)
# Method in brief: as §1
# [9] = test system: PPARg:RXRa 30nM:10nM, anti-RXR (NR concentration 30 nM, RXRa partner concentration 10 nM)
# Method in brief: as §1
# [10] = test system: PPARg:RXRa 90nM:30nM, anti-RXR (NR concentration 90 nM, RXRa partner concentration 30 nM)
# Method in brief: as §1
# [11] = test system: PPARg:RXRa DBDmut IVT, anti-RXR (DBD mutation: RXRa K156A/R161A, NR concentration 270 nM, RXRa partner concentration 90 nM)
# Method in brief: as §1
# [12] = test system: PPARg:RXRa IVT, anti-PPARg (NR concentration 270 nM, RXRa partner concentration 90 nM)
# Method in brief: as §1
# [13] = test system: PPARg DBDmut:RXRa IVT, anti-PPARg (DBD mutation: PPARg1 K132A/R137A, NR concentration 270 nM, RXRa partner concentration 90 nM)
# Method in brief: as §1
# [14] = test system: PPARg DBDmut IVT, anti-PPARg (DBD mutation: PPARg1 K132A/R137A, NR concentration 270 nM)
# Method in brief: as §1
# [15] = test system: PPARg homodimer (NR concentration 180 nM)
# Method in brief: as §1
# [16] = test system: PXR:RXRa (NR concentration 270 nM, RXRa partner concentration 90 nM)
# Method in brief: as §1
# [17] = test system: PXR homodimer (NR concentration 270 nM)
# Method in brief: as §1
# [18] = test system: RARa:RXR (NR concentration 270 nM, RXRa partner concentration 90 nM)
# Method in brief: as §1
# [19] = test system: RARa homodimer (NR concentration 270 nM)
# Method in brief: as §1
# [20] = test system: RARb:RXRa (NR concentration 270 nM, RXRa partner concentration 90 nM)
# Method in brief: as §1
Sequence,PBM binding z-score [1],PBM binding z-score [2],PBM binding z-score [3],PBM binding z-score [4],PBM binding z-score [5],PBM binding z-score [6],PBM binding z-score [7],PBM binding z-score [8],PBM binding z-score [9],PBM binding z-score [10],PBM binding z-score [11],PBM binding z-score [12],PBM binding z-score [13],PBM binding z-score [14],PBM binding z-score [15],PBM binding z-score [16],PBM binding z-score [17],PBM binding z-score [18],PBM binding z-score [19],PBM binding z-score [20]
CAAACTACGTCAAAGGTCAAAGTCGAGCCAACCA,5.96,6.21,4.83,5.68,2.75,6.18,8.64,7.97,6.79,8.59,0.954,3.98,7.78,3.09,4.03,5.6,1.77,6.64,2.88,4.73
ATATGTAGGTTAAGGGTCTTTCAGGTTGGTTCGC,1.3,1.7,0.812,1.77,0.832,4.62,8.46,8.05,6.71,8.67,7.78,7.16,1.06,1.67,2.46,1.45,1.1,1.64,1.86,1.55
TTACCAAGGTGAGCTGGGGTCGTTGATCCAACTC,0.996,0.819,-0.542,1.37,-0.609,2.37,0.431,1.19,-0.099,0.415,0.928,2.07,-0.594,-0.348,0.0514,4.52,0.268,2.72,-0.868,1.55
GAAACGAGGGCAAGTTGATAGCAGAGTTTGATGG,1.07,0.537,-0.42,0.157,-0.895,2.38,1.76,1.76,0.251,1.2,5.01,4.04,0.483,0.387,0.633,0.91,1.01,0.741,-0.324,2.48
TCAAATAGGTAAAAGGTGAAAGTCGGTGTGGTAA,2.23,1.93,0.419,2.06,-0.106,5.45,8.26,8.33,8.45,9.13,4.66,4.53,0.779,0.749,2.29,1.91,0.411,3.31,1.82,2.27
CAAACTAGGTCAAGGTAAAAGTCGGTTTGTGCCA,3.54,2.52,0.259,1.97,0.356,4.86,8.27,7.09,4.93,6.9,8.78,8.76,1.41,0.73,1.61,1.54,-0.0973,2.24,0.604,4.42
TGAATGAGGTTAAAGAGCAGGGAACGTGGCGTCG,2.98,2.56,-0.586,1.45,0.129,4.23,4.98,6.01,4.52,5.96,2.26,3.24,-0.099,-0.275,0.719,1.53,-0.274,2.52,0.12,1.94
CAGACTGGGGCATAAGGTTACCATAAGCCAGCCC,0.722,2.35,-0.275,1.27,-0.727,2.55,3.37,3.96,2.09,3.72,4,4.18,-0.272,-0.433,0.704,0.652,-0.537,1.59,-0.341,1.66
ATCGAAAGGTTGACGAGGTGAGTATACACCGTTT,1.11,0.773,-0.233,0.764,-0.00698,1.79,0.968,0.974,0.581,0.771,0.0825,1.03,0.76,1.04,0.684,0.914,0.374,1.25,0.63,1.79
TCTAGTAGGTTACCAATGGGGCATTCAGCTTTCT,0.412,1.74,-0.049,1.37,0.0938,2.14,2.38,2.93,3.2,2.81,5.22,5.27,0.435,0.135,0.405,0.365,-0.176,0.372,5.32e-05,1.26
ACTATTAGTTGAGCCGAGGGCAACCGATAGGTTG,0.981,0.0811,-0.117,-0.118,0.161,0.302,0.401,-0.167,-0.144,-0.0304,-0.387,0.273,0.194,-0.123,-0.122,1.43,0.308,0.433,0.387,1.21
GCGACTGGGGCATCAGCAGGTTACTATAACTTAA,0.0216,-0.0377,-0.448,0.689,-0.343,1.27,0.884,1.05,-0.238,0.594,4.13,3.05,-0.371,-0.562,-0.0326,-0.0216,-0.178,0.369,-0.337,0.825
CCTAGCAGGCCATTCTGGGTCACTCAAGGCTTGA,2.69,4.53,0.0938,2.17,-0.726,2.61,0.687,1.16,-0.704,0.4,3.36,3.51,-0.645,-1.57,0.115,1.61,-0.27,1.71,-0.611,1.75
ACTATTAGATGAGACGAGGGCAACCGATAGGTTG,0.455,0.107,0.389,0.0232,0.456,0.35,1.04,0.132,0.496,0.603,0.41,0.591,1.15,1.11,1.13,0.465,0.757,0.634,1.38,0.915
CGTCCACGGTCAAGGTCAGTGAAAGAGACTCGAA,2.73,1.71,-0.21,1.6,-0.801,2.61,0.677,1.15,-0.28,0.438,0.397,1.53,-0.802,-1.07,1.28,1.69,0.177,2.2,0.0153,4.28
GCGACTGGGGCAAAACAGGTTACCATAAGGTTGG,0.267,0.15,-0.287,0.476,-0.432,1.12,1.22,0.615,-0.338,-0.0458,3.9,3.17,-0.443,-0.478,-0.0203,0.334,-0.325,0.794,-0.332,0.897
CCGAGTAGGTTATGGGGCATACAGGCAACGGTGA,0.216,0.557,-0.0431,0.599,-0.226,2.3,3.69,4.52,2.65,4.38,2.66,3.61,0.382,0.114,1.1,-0.123,-0.0326,-0.237,0.493,0.987
TAGCCTAGGTCATTCAGGGGCCAGGATAGAAAGC,4.96,3.81,0.311,2.77,0.864,3.69,2.2,2.42,0.232,1.26,1.12,2.85,0.258,-0.519,1.31,2.26,-0.068,3.5,-0.579,3.97
ACAGACAGGTGATGAAGTTAACTCAGGCTATCAT,-0.177,-0.305,-0.307,-0.225,-0.182,-0.03,0.514,-0.0899,-0.051,-0.038,-0.14,0.266,0.864,0.239,0.153,0.166,0.125,0.133,0.502,-0.00565
AGTCATAGTTCATCTAGGTAACGTAAGATATGCT,2.22,2.66,1.11,1.59,0.357,2.84,2.87,3.22,1.32,2.47,0.73,2.74,1.12,0.57,1.23,2.03,1.24,1.78,0.89,3.26
ATCTCTAGGTAACCAAGTTCAGGGAATGCCGAAC,0.126,0.821,0.817,0.638,0.621,1.28,0.946,1.03,0.158,0.596,3.23,2.89,0.704,1.55,0.857,2.04,1.49,0.735,0.329,1.15
GCTAGTTGGTCAGTAAAAGGTTACACACCGGTCG,0.754,1.32,0.582,1.27,-0.0752,1.85,0.972,2.31,0.546,1.46,0.66,1.05,-0.658,-0.197,1.27,1.42,0.164,1.98,0.524,2
CCTACTGGGCTATCAGGTCATTGATATCAACGTT,1.15,0.988,0.914,1.16,-0.189,2.01,1.45,2.47,0.664,2.01,3.17,4.19,0.0312,-0.392,0.841,1.33,0.575,1.41,0.294,1.55
GCTAGTTGGTCAGTAAAAGGTCACTCACCGGTCG,2.88,3.91,4.1,3.49,0.861,3.87,1.93,4.19,1.77,3.49,1.28,2.47,-0.335,0.0493,3.31,4.53,0.779,5.19,1.56,4.12
ATCTCTAGCTAACCAAGTTCAGTGAATGCCGAAC,-0.0786,0.353,0.78,0.261,0.798,-0.0272,-0.107,-0.251,-0.294,-0.0743,-0.58,-0.0463,0.368,0.475,0.651,1.32,1.49,0.181,0.128,0.746
TCATATAGGTAAATGCTACGTGAAAGTCCGATCT,0.931,0.681,0.145,0.726,0.254,0.91,0.924,2.02,3.64,2.58,3.82,2.01,1.39,1.49,0.811,0.667,0.362,0.641,0.913,0.222
CCGACTGGGGCATAAGGTTAGCATAAGCCAGCCC,-0.404,-0.371,-0.738,-0.254,-1.19,1.04,1.7,2.32,0.353,1.83,3.03,2.86,-1.39,-1.75,-0.109,-0.447,-0.542,0.115,-0.345,1.12
ATCTCTAGGTAAAAGTTCAGAGAATCCCGAGGAT,1.14,1.55,1.43,1.03,0.872,4.35,8.44,7.88,7.79,9.43,2.03,3.83,1.22,1.3,1.38,1.99,1.55,1.76,1.49,2.5
GGAACGAGGGCAAGTTGATGGCAGAGTTTGATGG,0.782,0.592,-0.0865,-0.0137,-0.434,1.55,0.994,0.903,-0.146,0.602,3.55,2.56,-0.155,-0.96,0.499,0.948,0.748,0.523,-0.279,2.47
